# Screening data (PubChem)
# GALK inh: qHTS Assay for Inhibitors of Human Galactokinase (GALK); P51570; Potency, µM (titrated, usually from 57.5 µM), for inactives: at the highest dose activity change, negative = inhibition, hits mostly inhibitors; 0.007% of 270,000 active; AID 1868, 2009; Purified GALK, Kinase-Glo residual ATP luminescence; further: potency means the concentration at half of the fitted maximal effect; on the % scale 0 is the no-effect control and ±100 the full control effect
#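 Human GALK (5 nM) with 35 uM ATP and 100 uM galactose in 20 mM HEPES pH 8.0, 5 mM MgCl2, 60 mM NaCl, 1 mM DTT, 0.01% BSA. After 1 h at room temperature, leftover ATP was read by Kinase-Glo Plus luminescence.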
# Tb PFK inh-1: qHTS Assay to Find Inhibitors of T. brucei phosphofructokinase. T. brucei PFK, ADP-Glo luminescence. 0.17% of 330,000 active. Potency, µM (highest dose often 57.5 µM), without a hit: at the top dose activity, negative = inhibition, usual class: inhibitors. AID 485367, 2010. ATP-dependent 6-phosphofructokinase (Trypanosoma brucei brucei), O15648;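 further: potency means the concentration at half of the fitted maximal effect; 0% = uninhibited 1x PFK enzyme wells and -100% = no-enzyme wells; nearly all actives have a fitted effect of over 60% in size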
#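 In TEA buffer at pH 8.0 with 5 mM MgCl2, enzyme (1.25 nM) converted F6P (0.5 mM) and ATP (0.1 mM) for 45 min at room temperature. ADP product was read by luciferase luminescence.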
# CBFb RUNX1 block: qHTS Assay for Compounds Blocking the Interaction Between CBF-beta and RUNX1 for the Treatment of Acute Myeloid Leukemia | Runt-related transcription factor 1 (Homo sapiens) + Core-binding factor subunit beta … | AlphaScreen CBFb-His/RUNX1-biotin binding, biochemical | Potency, µM (series often up to 59.8 µM), for the others: at the highest dose activity, negative = inhibition, most hits filed as inhibitors | 230,000 tested, under 10 active | AID 1477, 2009; further: % of control where 0% means no effect
#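 Room-temperature protein-protein interaction test with 30 nM each of His-tagged CBF-beta and biotinylated RUNX1, 15 min with compound, then 90 min with nickel plus streptavidin beads. Signal read in AlphaScreen mode.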
# PKM2 activator: qHTS Assay for Activators of Human Muscle isoform 2 Pyruvate Kinase; Pyruvate kinase PKM (Homo sapiens), P14618; purified PKM2, Kinase-Glo ATP luminescence, activation; response scale: 0% is enzyme alone, no compound; Potency, µM (doses to about 57.5 µM), for inactives: at the top dose activation, hits mostly activators; 0.34% of 260,000 active; AID 1631, 2009; further: potency means the concentration at half of the fitted maximal effect; on the % scale 0 is the no-effect control and ±100 the full control effect; nearly all actives have a fitted effect of over 55% in size
# Target sequence (P14618 whole entry, looked up, canonical isoform): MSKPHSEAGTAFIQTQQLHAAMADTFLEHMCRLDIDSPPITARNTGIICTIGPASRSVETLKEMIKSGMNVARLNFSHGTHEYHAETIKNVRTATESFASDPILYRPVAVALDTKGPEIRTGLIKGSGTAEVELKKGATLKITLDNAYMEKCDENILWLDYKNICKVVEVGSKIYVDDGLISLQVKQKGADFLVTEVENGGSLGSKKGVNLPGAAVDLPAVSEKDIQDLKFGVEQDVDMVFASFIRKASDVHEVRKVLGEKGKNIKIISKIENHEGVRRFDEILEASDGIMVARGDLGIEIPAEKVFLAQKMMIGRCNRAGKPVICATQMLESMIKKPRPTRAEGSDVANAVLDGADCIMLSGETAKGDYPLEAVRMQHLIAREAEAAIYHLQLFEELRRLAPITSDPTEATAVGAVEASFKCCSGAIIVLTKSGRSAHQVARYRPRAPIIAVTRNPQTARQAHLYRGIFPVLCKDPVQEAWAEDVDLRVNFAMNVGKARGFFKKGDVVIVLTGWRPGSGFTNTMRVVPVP
#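 Kinase-Glo luminescence reports ATP generated from ADP (0.1 mM) and PEP (0.5 mM) by purified hPK-M2 after 1 h at room temperature, pH 7.2 imidazole buffer; intermediate enzyme activity allows detecting inhibitors and activators.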
# KinaseGlo FLuc: Counterscreen for Luciferase (Kinase-Glo TM) Inhibition; Potency, µM (doses to about 38.3 µM), inactives show top-dose activity change, negative = inhibition, actives largely listed as inhibitors; 0.28% of 200,000 active; AID 1379, 2008; Kinase-Glo luciferase, ATP luminescence, 8 min; further: potency means the concentration at half of the fitted maximal effect; on the % scale 0 is the no-effect control and ±100 the full control effect; nearly all actives have a fitted effect of over 60% in size
#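 Inhibition of Kinase-Glo luciferase light generation was assessed at 10 uM ATP in pH 7.2 imidazole buffer, with luminescence measured after eight minutes at ambient temperature.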
# TbPFK ATP: Tb PFK orthogonal confirmatory assay using ATP depletion (Kinase-Glo Plus) as an alternative measure of Tb PFK activity: Hit Validation | Potency, µM (series often up to 57.5 µM), for the others: top-dose inhibition | 47% of 1,100 active | Tb PFK enzyme, ATP depletion, Kinase-Glo Plus luminescence | AID 504636, 2011 | shares compounds with Tb PFK inh-1; calls by dose curve; further: potency means the concentration at half of the fitted maximal effect; nearly all actives have a fitted effect of over 60% in size
# Tb PFK inh-2: Inhibitors of T. brucei phosphofructokinase: Hit Validation; Potency, µM (series often up to 57.5 µM), inactives show at the top dose activity change, negative = inhibition, hits mostly inhibitors; 41% of 1,100 active; shares compounds with Tb PFK inh-1; purified T. brucei PFK, ADP-Glo luminescence, 45 min; AID 504637, 2011;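 further: potency means the concentration at half of the fitted maximal effect; plate controls were full PFK enzyme control for no effect and no enzyme control for full effect; nearly all actives have a fitted effect of over 60% in size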
# Active calls of the source: *; ? = inconclusive; / = not tested or not shown; [ ] = remark or other dose. The list is not random: actives were taken first. Their share in the collection is about 0.56%. Unless noted, the call rests on the fitted dose curve; in most records, active means well fitted curve in the direction sought with a large enough effect; inconclusive means small, poorly fitted or top-dose-only effect, or another doubt; inactive means no such curve, though single readings can be large; an effect the other way counts as inactive or inconclusive.
SMILES,GALK inh,Tb PFK inh-1,CBFb RUNX1 block,PKM2 activator,KinaseGlo FLuc,TbPFK ATP,Tb PFK inh-2
CCCOC(=O)[C@@H]1[C@@H](C(=O)O)[C@H]2CC[C@@H]1O2,/,/,/,/,-1%[7.66 µM],/,/
O=C(Cc1cccc2ccccc12)Nc1cc(C(=O)O)cc(C(=O)O)c1,7%,8.5µM*,/,-1%[11.5 µM],/,1.9µM*,?
COc1cc2c(cc1OC)[C@@]13CCN4CC5=CCO[C@H](CC(=O)O)[C@@H]([C@H]1N2)[C@H]5C[C@H]43,/,/,/,/,0%[7.66 µM],/,/
CNC(=O)Oc1ccc(-c2cn3cc(C)ccc3n2)cc1,6%,-26%,1%,-25%,?,/,/
Cc1c(C(=O)Nc2nc(-c3ccccn3)cs2)oc2ccccc12,/,?,/,/,/,19µM*,30µM*
CCN(CC)c1ccc(C=C2C(=O)NC(=S)NC2=O)cc1,0%,?,13%,23%,/,/,/
CCOC(=O)C1CCN(/C=C2/C(=O)NC(=O)N(Cc3ccco3)C2=O)CC1,2%,?,?,-15%,1%,?,?
O=c1cc2c(=O)oc3cc(O)c(O)oc3c2c(O)c1O,/,7.6µM*,/,-7%,/,1.2µM*,1.3µM*
C[C@]12CC[C@@H]3c4cc(O)c(O)cc4CC[C@H]3[C@@H]1CC[C@@H]2O,2%,?,-5%,?,/,3.4µM*,4.8µM*
O=C(CN1C(=O)c2ccccc2C1=O)NCCc1c[nH]c2ccc(Cl)cc12,1%,?,-3%,2%,3%,21µM*,30µM*
CN(C)C(=O)Oc1ccc(Br)cc1C(=O)Nc1ccc(F)c(Cl)c1,1%,2%,19%,3%,/,/,/
CS(=O)(=O)NN1C(=O)c2ccccc2NC1c1cc2ccccc2nc1Cl (stereo unspecified),-1%,21µM*,-2%,3%,3%,9.5µM*,24µM*
CC(=O)N1CCN(CC(=O)Nc2ccc(C#N)c(Cl)c2)CC1,0%,-5%,-4%,10%,0%,/,/
COc1cccc2c1C(=O)c1c(O)c3c(c(O)c1C2=O)C[C@](O)(/C(C)=N\O)C[C@@H]3O[C@H]1C[C@H](N)[C@@H](O)[C@H](C)O1,/,/,/,/,-5%[7.66 µM],/,/
CC(C)(C)c1cc(C#N)cc(Br)c1OP(=O)(Oc1c(Br)cc(C#N)cc1C(C)(C)C)c1ccccc1,/,/,/,/,-1%[7.66 µM],/,/
O=C(O)c1ccccc1C(=O)Nc1ccc(Br)c(C(F)(F)F)c1,-13%,?,1%,5%,/,2%,0%
Cc1[nH]c(=S)sc1Cc1ccc(Cl)c(Cl)c1,-1%,19µM*,-19%,8%,-1%,27µM*,24µM*
COc1cccc(C(=O)NNC(=O)Cc2ccc([N+](=O)[O-])cc2)c1,-2%,?,5%,-2%,-2%,?,?
CCCCCCCCCCCCCC(=O)O[C@@H]1[C@@H](C)[C@@]2(O)[C@H](C=C(CO)C[C@]3(O)C(=O)C(C)=C[C@@H]23)[C@@H]2C(C)(C)C12OC(C)=O (stereo partly specified),/,/,11%,/,/,/,/
CCOP(=O)(OCC)C(NC(=O)c1cccc2ccccc12)C(Cl)(Cl)Cl (stereo unspecified),-2%,0%,-5%,-10%,-2%,/,/
Nc1nc(SCc2ccc(Cl)c(Cl)c2)n[nH]1,3%,13µM*,4%,14%,0%,9.5µM*,13µM*
COc1ccc(Br)cc1CN1CCN(CCO)CC1,2%,-2%,3%,6%,0%,/,/
C[C@]12CC[C@@H]3c4ccc(O)c(O)c4CC[C@H]3[C@@H]1CC[C@@H]2O,6%,13µM*,-24%,?,/,7.6µM*,13µM*
Cn1c(N)c(C(=O)COC(=O)Cc2ccc(Cl)c(Cl)c2)c(=O)n(C)c1=O,/,9.5µM*,/,/,/,6.7µM*,12µM*
COc1cccc([C@@]2(O)CCCCC2CN(C)C)c1 (stereo partly specified),/,/,4%,/,/,/,/
SMILES,GALK inh,Tb PFK inh-1,CBFb RUNX1 block,PKM2 activator,KinaseGlo FLuc,TbPFK ATP,Tb PFK inh-2
CC(=O)Oc1c2c(c(CC=C(C)C)c3c1C(=O)C1=CC4CC5C(C)(C)OC(C/C=C(\C)C(=O)O)(C4=O)[C@]15O3)OC(C)(CCC=C(C)C)C=C2 (stereo partly specified),/,/,/,/,0%,/,/
COC(=O)c1c(NC(=O)Cc2cccs2)sc2c1CCCC2,-2%,?,0%,4%,0%,?,?
COc1ccc(OC)c(S(=O)(=O)N(C(C)=O)c2ccc3oc(=O)sc3c2)c1,-1%,?,0%,6%,1%,-21%,?
O=C(O)Cc1ccc(NC(=O)Nc2ccc(Br)cc2)cc1,1%,?,5%,-8%,-1%,12µM*,24µM*
O=C(CCN1CCOCC1)Nc1ccc(Br)cc1C(=O)c1ccccc1,-3%,3%,/,-6%,/,/,/
CCOc1ccc(C(c2c(C)[nH][nH]c2=O)c2c(C)[nH][nH]c2=O)cc1OC,-1%,?,4%,1%,/,?,-29%
CC(=O)c1ccc(NC(=O)N2CCN(c3cccc(Cl)c3)CC2)cc1,-7%,21µM*,-4%,10%,-1%,21µM*,?
Cc1cc(C)c2c(=O)n(CC(=O)Nc3cccc(Cl)c3C)sc2n1,-2%,4.8µM*,3%,3.2µM*,/,?,6µM*
Nc1ccc(S(=O)(=O)c2ccc(NCN3C(=O)NC(=O)C(=O)C3=O)cc2)cc1,/,/,/,/,-2%[7.66 µM],/,/
COc1ccc(/C=N\NC(=O)C2COc3ccccc3O2)cc1O (stereo unspecified),-2%,13µM*,-4%,-8%,/,8.5µM*,12µM*
CCOC(=O)C/C(C)=N/NC(=O)CNc1cccc(Cl)c1C,11%,24µM*,0%,4%,2%,16%,-4%
CCN(CC)c1ccc2nc3ccccc3[n+](CC)c2c1,-1%,15µM*,/,4%,/,-17%,?
COc1ccc(CC(=O)Nc2ccc3c(C(F)(F)F)cc(=O)oc3c2)cc1OC,1%,4%,0%,0%,-1%,/,/
C[C@H](NC(=O)[C@@H](N)Cc1ccc(O)cc1)C(=O)NCC(=O)N(C)[C@@H](Cc1ccccc1)C(=O)NCCO,/,/,9%,/,/,/,/
O=C1NC(=O)N(CCc2ccc(F)cc2)C(=O)/C1=C\C=C\c1ccccc1,3%,-1%,-8%,-2%,-1%,/,/
NC1=N[C@H](O)[C@H]2C3O[C@]4(O)O[C@H](C(O)[C@@]2(N1)[C@@H]4O)C3(O)CO (stereo partly specified),/,/,-4%,/,1%[39.9 µM],/,/
CN(C)c1ccccc1,/,/,-10%[21.7 µM],/,/,/,/
O=C(O)C(Oc1nc(=S)[nH]c(=S)[nH]1)(c1ccc(Cl)cc1)c1ccc(Cl)cc1,/,/,/,/,-1%[7.66 µM],/,/
Nc1ccccc1Sc1nc2ccccc2[nH]1,10%,?,-27%,2%,1%,17µM*,?
Cc1cc(Br)ccc1N=C1NC(=O)CS1,-3%,?,/,-7%,/,?,-23%
